According to PubChem BioAssay:
Calls of active or inactive are those of the source. Unless noted, how the calls were made is not given here.

Experiments:
[1] = compound effects on lung adenocarcinoma cell viability – A549, calcein-AM fluorescence, 48 h, basal, profiling panel (AID 1162); details: higher = more signal; further: test concentration not given here
[2] = compound effects on differentiated 3T3-L1 adipocyte viability – cell-based, 3T3-L1 adipocytes, calcein-AM fluorescence, 48 h, basal, profiling panel (AID 1163); details: 3T3-L1 adipocytes viability, higher = more signal; further: test concentration not given here
[3] = compound effects on hepatocellular carcinoma cell viability – HepG2, calcein-AM fluorescence, 48 h, basal, profiling panel (AID 1164); details: higher = more signal; further: test concentration not given here
[4] = compound effects on multiple myeloma cell viability – MM1S, calcein-AM fluorescence, 48 h, basal, profiling panel (AID 1165); details: higher = more signal;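 further: viability of MM1S multiple myeloma cells under basal unstimulated conditions; test concentration not given here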
[5] = calcein-AM signal in unstimulated myeloma cells – cell-based, calcein-AM fluorescence, 48 h, PK04 Diversity Set, profiling panel (AID 1166); details: RPMI8226 myeloma viability, higher = more signal;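 further: cells grown under basal conditions without added stimulus; test concentration not given here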
[6] = JC-1 mitochondrial signal, unstimulated HepG2 cells – cell-based, JC-1 fluorescence, 24 h, 100 nL compound, profiling panel (AID 1167); details: HepG2 mitochondrial potential, higher = more signal; further: test concentration not given here
[7] = JC-1 mitochondrial signal, unstimulated adipocytes – cell-based, JC-1 fluorescence, 3T3-L1 adipocytes, 24 h, 100 nL compound, profiling panel (AID 1168); details: JC-1 mitochondrial fluorescence, higher = more signal, called active from +8 up or from −8 down; further: test concentration not given here
[8] = JC-1 mitochondrial signal, unstimulated myeloma cells – cell-based, JC-1 fluorescence, RPMI8226, 24 h, 100 nL compound, profiling panel (AID 1169); details: JC-1 mitochondrial potential fluorescence, higher = more signal; further: test concentration not given here
[9] = JC-1 mitochondrial signal, unstimulated MM1S myeloma – cell-based, JC-1 fluorescence, 24 h, 100 nL compound, profiling panel (AID 1170); details: MM1S mitochondrial potential, higher = more signal; further: test concentration not given here
[10] = resazurin metabolic signal in A549 cells – cell-based, resazurin fluorescence, 24 h, PK04 Diversity Set, profiling panel (AID 1171); details: A549 viability, higher = more signal, called active from +8 up or from −8 down; further: test concentration not given here
[11] = resazurin metabolic signal in HepG2 cells – cell-based, resazurin fluorescence, 24 h, PK04 Diversity Set, profiling panel (AID 1172); details: HepG2 viability, higher = more signal; further: test concentration not given here
[12] = budding yeast growth changes without added modifier – OD600, strain BY4716, 24 h, basal condition, primary screen (AID 1173); details: S. cerevisiae BY4716 growth, OD600, 24 h; higher = more signal, called active from +8 up or from −8 down
[13] = viability profiling in MM1S myeloma cells – cell-based, resazurin fluorescence, basal, 24 h, PK04 Diversity Set, profiling panel (AID 1174); details: higher = more signal, called active from +8 up or from −8 down; further: test concentration not given here
[14] = molecular target: Dihydroorotate dehydrogenase (quinone), mitochondrial (Plasmodium falciparum (isolate 3D7)) (UniProt Q08210); assay: inhibition of P. falciparum DHODH – biochemical, C-terminal His tag, absorbance 600 nm, primary screen (AID 1175); details: PfDHODH enzyme, DCIP absorbance 600 nm; higher = more signal, called active from +8 up or from −8 down;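 further: recombinant parasite enzyme with a five histidine tag at its C terminus; test concentration not given here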
[15] = inhibition of PAO1 biofilm formation – strain PAO1, LB-PBS medium, absorbance 600 nm, primary screen (AID 1176); further: test concentration not given here; details: P. aeruginosa PAO1 growth/biofilm, A600, 12 h; higher = more signal
[16] = growth modulation of vineyard yeast isolate – strain RM11-1a, OD600, basal, 24 h, primary screen (AID 1177);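 further: cultures grown under basal conditions with no added stressor; test concentration not given here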; details: S. cerevisiae RM11-1a growth, OD600, 24 h; higher = more signal, called active from +8 up or from −8 down
[17] = growth of efflux-deficient E. coli DRC39 – strain DRC39, OD650, 24 h, E. coli filamentation inducers, primary screen (AID 1178);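 further: growth measured as culture turbidity by optical density at 650 nm; test concentration not given here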; details: E. coli DRC39 acrAB, higher = more signal, called active from +8 up or from −8 down
[18] = growth of efflux-deficient E. coli DRC39 – strain DRC39, OD650, 48 h, E. coli filamentation inducers, primary screen (AID 1179);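 further: screen aims at cell division blockers that make cells filament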; details: E. coli DRC39 delta-acrAB growth, higher = more signal, called active from +8 up or from −8 down
[19] = viability profiling in RPMI8226 myeloma cells – cell-based, resazurin fluorescence, basal, 24 h, PK04 Diversity Set, profiling panel (AID 1180); details: higher = more signal;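 further: RPMI8826 multiple myeloma cell line at 5000 cells per well; test concentration not given here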
[20] = molecular target: E3 ubiquitin-protein ligase XIAP (Homo sapiens) (UniProt P98170); assay: small molecules binding XIAP protein – biophysical, small-molecule microarray, fluorescence 635 nm, primary screen (AID 1181); details: higher = more signal;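 further: score merges 667 nm emission and signal to noise over triplicate slides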
Chain of E3 ubiquitin-protein ligase XIAP (Homo sapiens) (P98170 whole entry, looked up): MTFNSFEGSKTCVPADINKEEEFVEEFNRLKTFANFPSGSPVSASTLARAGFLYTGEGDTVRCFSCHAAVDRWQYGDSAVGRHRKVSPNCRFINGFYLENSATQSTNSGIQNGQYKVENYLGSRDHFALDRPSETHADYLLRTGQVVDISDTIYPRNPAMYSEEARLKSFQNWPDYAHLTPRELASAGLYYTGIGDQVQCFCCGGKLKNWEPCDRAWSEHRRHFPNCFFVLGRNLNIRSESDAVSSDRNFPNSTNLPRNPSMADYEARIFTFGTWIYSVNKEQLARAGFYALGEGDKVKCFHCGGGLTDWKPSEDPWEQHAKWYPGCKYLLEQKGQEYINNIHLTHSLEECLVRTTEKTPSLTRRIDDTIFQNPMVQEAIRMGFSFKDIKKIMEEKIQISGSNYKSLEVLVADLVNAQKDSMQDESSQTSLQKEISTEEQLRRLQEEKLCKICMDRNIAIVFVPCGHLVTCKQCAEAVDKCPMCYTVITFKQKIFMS

Chain of Dihydroorotate dehydrogenase (quinone), mitochondrial (Plasmodium falciparum (isolate 3D7)) (Q08210 whole entry, looked up): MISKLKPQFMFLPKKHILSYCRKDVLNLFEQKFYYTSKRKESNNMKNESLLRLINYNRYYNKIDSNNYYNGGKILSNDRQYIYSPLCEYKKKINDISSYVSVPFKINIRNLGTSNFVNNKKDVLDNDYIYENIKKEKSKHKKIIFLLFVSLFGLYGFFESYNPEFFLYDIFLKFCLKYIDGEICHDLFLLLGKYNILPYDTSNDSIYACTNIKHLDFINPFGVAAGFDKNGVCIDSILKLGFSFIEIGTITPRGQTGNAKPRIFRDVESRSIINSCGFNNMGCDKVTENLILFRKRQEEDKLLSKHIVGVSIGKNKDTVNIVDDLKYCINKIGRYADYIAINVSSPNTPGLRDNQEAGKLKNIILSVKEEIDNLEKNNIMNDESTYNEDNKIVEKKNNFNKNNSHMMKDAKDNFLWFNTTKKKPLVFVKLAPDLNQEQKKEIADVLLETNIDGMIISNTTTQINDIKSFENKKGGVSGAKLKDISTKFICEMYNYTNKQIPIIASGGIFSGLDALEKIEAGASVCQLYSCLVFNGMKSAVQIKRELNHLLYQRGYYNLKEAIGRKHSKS

Compound	z-score [1]	z-score [2]	z-score [3]	z-score [4]	z-score [5]	z-score [6]	z-score [7]	z-score [8]	z-score [9]	z-score [10]	z-score [11]	z-score [12]	z-score [13]	composite z-score [14]	z-score [15]	z-score [16]	z-score [17]	z-score [18]	z-score [19]	composite z-score [20]
CC(C)(C)OC(=O)CC[C@@]1(C(=O)O)N=C(c2ccc(OCCCO)cc2)O[C@@H]1c1ccccc1CN=[N+]=[N-]	0.824	-0.0107	0.0885	0.131	0.813	-0.0553	-0.913 (inactive)	-0.411	-0.579	10.4 (active)	0.911	-0.496 (inactive)	-0.378 (inactive)	0.221 (inactive)	-0.0988 (inactive)	0.323 (inactive)	1.35 (inactive)	1.35 (inactive)	-1.09	0.492
CO[C@H]1O[C@H](CO)[C@@H](OC(=O)Nc2ccc(Oc3ccccc3)cc2)[C@H](OC(=O)Nc2ccccc2-c2ccccc2)[C@@H]1OC(=O)Nc1ccccc1-c1ccccc1	-0.0685	0.0358	-0.61	-0.443	-0.612	0.319	2.46 (inactive)	-1.13	0.267	-0.41 (inactive)	0.776	1.01 (inactive)	-0.648 (inactive)	0.308 (inactive)	0.18 (inactive)	2.58 (inactive)	-0.325 (inactive)	-0.0232 (inactive)	-0.296	-0.117
C[n+]1ccc(CCCO)cc1	-0.566	0.927	-0.96	0.375	-1.77	-0.0921	-0.321 (inactive)	-0.502	0.0343	-1.15 (inactive)	-0.744	0.883 (inactive)	-0.255 (inactive)	-4.35 (inactive)	-0.199 (inactive)	0.684 (inactive)	-1.02 (inactive)	-1.1 (inactive)	-0.551	0.769
CN(C)C(=O)[C@@]1(Cc2ccccc2N=[N+]=[N-])COC(c2ccc(OCCCO)cc2)=N1	1.69	-0.541	1.32	-0.257	0.192	1.4	0.0922 (inactive)	-0.934	-1.23	0.325 (inactive)	1.44	-4.24 (inactive)	-0.0135 (inactive)	0.369 (inactive)	-0.497 (inactive)	0.481 (inactive)	0.632 (inactive)	1.42 (inactive)	0.816	0.194
O=C1O[C@H](c2ccccc2)[C@H](c2ccccc2)N2[C@H]1[C@@H](C(=O)O)[C@]1(C(=O)Nc3ccccc31)[C@H]2c1ccc(O)cc1	0.29	-0.268	-0.733	0.0137	0.605	-1.33	-1.43 (inactive)	0.73	0.0818	0.769 (inactive)	-0.401	0.671 (inactive)	0.186 (inactive)	-1.66 (inactive)	1.53 (inactive)	0.473 (inactive)	0.293 (inactive)	-0.221 (inactive)	0.494	-0.237
CN(C)CCCCNC(=O)[C@H]1C[C@H]2C(=O)N[C@@H](CCCCN(C)C)C(=O)N2[C@H]1c1cccc(OCCO)c1	-0.317	0.0593	-0.269	-0.0355	0.495	0.13	0.429 (inactive)	0.426	0.23	0.471 (inactive)	1.11	0.427 (inactive)	0.895 (inactive)	-0.493 (inactive)	-1.48 (inactive)	0.807 (inactive)	0.0233 (inactive)	-0.0221 (inactive)	0.45	-0.0559
O=C1O[C@@H](c2ccccc2)[C@@H](c2ccccc2)N2[C@@H](c3ccccc3OCCO)[C@]3(C(=O)Nc4ccc(C#CCCO)cc43)[C@@H](C(=O)Nc3nc4ccccc4s3)[C@H]12	1.02	0.0714	0.702	-0.264	-1.55	-2.29	0.856 (inactive)	-1.13	-1.33	0.2 (inactive)	-0.0116	0.282 (inactive)	-0.095 (inactive)	-0.176 (inactive)	0.986 (inactive)	2.39 (inactive)	-0.233 (inactive)	0.695 (inactive)	-0.226	-0.145
CC(C)C(=C=CC[C@H](O)c1ccc(OCCO)cc1)C[C@H](O)c1cc(Cl)cc(Cl)c1O	0.648	0.831	-0.627	-3.41	-3.74	-1.77	-0.132 (inactive)	-0.124	-0.66	0.885 (inactive)	0.918	-5.12 (inactive)	-1.31 (inactive)	-2.84 (inactive)	-0.21 (inactive)	-0.2 (inactive)	1.14 (inactive)	0.476 (inactive)	-0.576	0.0338
COC(=O)[C@H](Cc1ccccc1)N1CC(/C=C/C2CC2)=C[C@@H]1[C@@H](O)Cc1ccccc1	0.56	-0.0766	0.942	-3.21	-3.07	-0.0594	0.427 (inactive)	-1.04	-2.45	0.73 (inactive)	1.09	-2.65 (inactive)	-2.24 (inactive)	0.114 (inactive)	0.294 (inactive)	0.385 (inactive)	0.461 (inactive)	0.658 (inactive)	-0.277	-0.0414
NC(=O)N1C(=O)C2C(C1=O)C1C=C(c3ccc(CO)cc3)C2C(C2CC2)N1Cc1sc2ccccc2c1Cl (stereo not given)	0.965	0.21	0.197	-3.27	-3.61	0.159	0.189 (inactive)	-0.65	-0.311	-0.207 (inactive)	-0.131	-2.55 (inactive)	-1.06 (inactive)	-2.67 (inactive)	-0.836 (inactive)	-0.484 (inactive)	0.927 (inactive)	0.112 (inactive)	-1.23	-0.117
CCCCN1CC=CC23O[C@@H]4C=CCOC(=O)[C@@H]4[C@H]2C(=O)N(CCCO)[C@@H]3C1=O (stereo not given in full)	-0.117	1.11	-0.49	0.799	-0.304	-1.11	0.111 (inactive)	-0.702	0.797	-1.28 (inactive)	-1.09	-0.233 (inactive)	-0.788 (inactive)	-0.284 (inactive)	-0.193 (inactive)	0.164 (inactive)	-1.33 (inactive)	-1.28 (inactive)	-0.848	0.106
C=CCOC(=O)[C@@H]1[C@H]2C(=O)O[C@H](c3ccccc3)[C@H](c3ccccc3)N2[C@H](c2ccc(OCCOC(=O)[C@H]3C[C@H]4C(=O)N[C@@H](CCCCN(C)C)C(=O)N4[C@H]3c3cccc(OCCO)c3)cc2)[C@@]12C(=O)Nc1ccc(I)cc12	0.0169	-0.859	-0.102	-0.671	-0.654	-0.89	1.12 (inactive)	-0.374	-1.19	-0.299 (inactive)	-0.999	2.24 (inactive)	-0.302 (inactive)	0.26 (inactive)	2.57 (inactive)	1.17 (inactive)	-0.0783 (inactive)	-0.0986 (inactive)	-0.209	-0.202
C[N+](C)(C)CCCC[C@@H]1NC(=O)[C@@H]2C[C@H](C(=O)O)[C@H](c3ccc(O)cc3)N2C1=O	-0.643	0.422	0.914	0.379	-0.0923	0.0942	-0.907 (inactive)	-0.142	-0.454	-0.246 (inactive)	-1.16	0.824 (inactive)	0.18 (inactive)	-11.6 (active)	0.103 (inactive)	0.0252 (inactive)	0.233 (inactive)	0.596 (inactive)	-0.339	-0.199
NC(=O)NCC#Cc1ccc2c(c1)[C@]1(C(=O)N2)[C@H](c2ccc(O)cc2)N2[C@H](c3ccccc3)[C@H](c3ccccc3)OC(=O)[C@H]2[C@@H]1C(=O)Nc1nc2ccccc2s1	0.421	1.17	0.157	-0.168	0.496	-3.24	0.352 (inactive)	-1.16	-2.12	0.754 (inactive)	0.971	3.54 (inactive)	0.972 (inactive)	-0.579 (inactive)	4.48 (inactive)	5.85 (inactive)	1.04 (inactive)	1.19 (inactive)	0.388	0.591
C=CCNC(=O)[C@@H]1[C@H]2C(=O)O[C@H](c3ccccc3)[C@H](c3ccccc3)N2[C@H](c2ccc(OCCO)cc2)[C@@]12C(=O)N(C(=O)OCCOC)c1ccc(C#CC3=CCCCC3)cc12	-0.549	-0.354	0.0468	-1.45	-1.59	-0.893	-0.0381 (inactive)	-0.814	-1.57	-1.01 (inactive)	-0.344	1.83 (inactive)	-0.897 (inactive)	-1.47 (inactive)	2.17 (inactive)	2.57 (inactive)	-0.713 (inactive)	-0.206 (inactive)	-1.66	-0.426
C=CC[C@@]12N=C(c3ccc(OCCCO)cc3)O[C@@H]1c1ccccc1N(CCS(=O)(=O)c1ccccc1)C2=O	0.4	0.962	1.05	-1.41	-1.02	0.381	2.23 (inactive)	-0.899	-1.22	-1.54 (inactive)	0.653	0.0618 (inactive)	-1.97 (inactive)	0.0628 (inactive)	-0.251 (inactive)	0.379 (inactive)	0.907 (inactive)	1.6 (inactive)	-1.07	0.0303
COc1ccc(C(O)C2C=CC3C(=O)N(Cc4ccccc4)C(=O)C3N2n2cnnc2)c2ccccc12 (stereo not given)	0.0609	0.936	0.0591	0.405	-1.34	-0.722	0.895 (inactive)	-0.992	-0.129	-0.96 (inactive)	-1.05	0.373 (inactive)	-1.47 (inactive)	-0.609 (inactive)	-0.722 (inactive)	-0.975 (inactive)	-0.597 (inactive)	-0.706 (inactive)	-1.06	0.176
COc1ccc([Si](C)(C)[C@H]2[C@H](CCn3cc(CCO)nn3)O[C@@]3(C(=O)N(Cc4ccc(N5C(=O)c6cccc7cccc5c67)cc4)c4ccccc43)[C@@H]2C)cc1	-1.61	1.36	-4.11	-2.56	-4.29	-0.0483	-0.712 (inactive)	-1.09	-2.18	-2.57 (inactive)	-2.42	0.0502 (inactive)	-5.99 (inactive)	-1.14 (inactive)	0.519 (inactive)	1.66 (inactive)	0.528 (inactive)	0.251 (inactive)	-5.65	0.0636
